Shown are actives, neighbours in structure and some others; about 3.7% of the full set was active somewhere.
esBAF inh – blocks esBAF chromatin remodeling in mouse ES cells; 350,000 compounds, 2% hits; AID 602393; Bmi1-luciferase knock-in reporter, 24 h; 100% = twice the neutral-well signal; reporter increase, % at 12.5 µM; in the data active = activation above about 40%; inconclusive = no clear call, values can overlap the other calls;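 note: 0% = median of the plate's neutral control wells and 100% = double that signal; a rise in the Bmi1 reporter signal indicates esBAF inhibition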
MLL AF4-AF9 inh – MLL-AF4/AF9 protein interaction inhibition; P42568; AlphaScreen, biotin-AF4 peptide binding to FLAG-AF9; inhibition, % at 10 µM; 350,000 compounds, 0.47% hits; AID 651704;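 active = every replicate reaching a set inhibition limit, whatever the replicate mean, cut at about 25% in these data; inconclusive = mean inhibition reaches that limit but some replicates miss it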;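 note: 0% = plate neutral control median and 100% = total signal loss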
Target sequence (P42568 whole entry, looked up): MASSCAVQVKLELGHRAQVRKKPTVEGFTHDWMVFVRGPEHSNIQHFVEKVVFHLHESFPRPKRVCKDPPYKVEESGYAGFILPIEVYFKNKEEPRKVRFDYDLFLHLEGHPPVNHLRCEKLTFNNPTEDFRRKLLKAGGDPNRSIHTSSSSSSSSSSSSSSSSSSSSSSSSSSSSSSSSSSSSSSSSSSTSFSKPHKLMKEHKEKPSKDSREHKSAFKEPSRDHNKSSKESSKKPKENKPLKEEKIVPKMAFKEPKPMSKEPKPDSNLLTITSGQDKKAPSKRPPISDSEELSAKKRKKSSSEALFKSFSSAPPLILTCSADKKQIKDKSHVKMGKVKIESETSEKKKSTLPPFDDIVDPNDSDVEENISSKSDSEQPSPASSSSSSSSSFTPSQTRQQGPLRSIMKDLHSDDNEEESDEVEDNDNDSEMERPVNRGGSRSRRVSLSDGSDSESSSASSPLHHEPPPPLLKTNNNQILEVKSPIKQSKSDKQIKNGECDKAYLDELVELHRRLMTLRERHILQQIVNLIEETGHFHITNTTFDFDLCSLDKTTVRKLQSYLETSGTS
Wnt bcat act – activates Wnt/beta-catenin signaling in a reporter cell assay | activator, plate reader | activation, % at 9.35 µM | 300,000 compounds, 1.2% hits; in the data active = activation above about 30%, passing the limit was not always enough; inconclusive = no clear call, values can overlap the other calls;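 note: 0% = neutral control wells and 100% = positive control wells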
MITF act – MITF TRPM1 promoter activation in melanoma cells; SK-MEL-5 TRPM1-promoter luciferase, 24 h; % of positive control, neutral wells = 0; activation, % at 12.5 µM; 300,000 compounds, 0.75% hits; AID 588334;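 active = mean activation of at least 80% with every replicate also reaching 80%; inconclusive = mean reaches 80% but some replicate falls short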;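 note: 0% = neutral control wells and 100% = parthenolide positive control wells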
Ecoli rRNA inh – selective bacterial rRNA inhibition in E. coli; 350,000 compounds, 1.6% hits; AID 720706; E. coli WT GFP vs humanized-ribosome RFP mutants, fluorescence, 24 h; stronger effect = lower value; DMSO median 0, no signal -100; GFP signal change (wild-type ribosome), % (concentration not given with the values);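 active = significant combined selectivity score with lowered wild-type GFP, culture density cut under 30%, mutant RFP and density less affected; inactive = any of these conditions unmet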
Alpha interfer – counter-screen: AlphaScreen signal interference; signal luminescence; AC50, µM (highest dose often 12 µM), inactives show at the highest dose activity change, negative = inhibition; shares compounds with MLL AF4-AF9 inh; 530 compounds, 45% hits; cut-off not given, nearly all actives have AC50 up to about 14 µM
The depositor's hits bear a star; ? = inconclusive; / = no result given.

SMILES	esBAF inh	MLL AF4-AF9 inh	Wnt bcat act	MITF act	Ecoli rRNA inh	Alpha interfer
O=c1oc(-c2ccco2)nc2sc3c(c12)CCCC3	20	/	/	8	/	/
Cn1ccc2c(N3CCCCC3)cc3c(c21)C1CCC3C1 (stereo not given)	4	52*	-1	/	-4	-16%
C[C@@H]1CCCCO[C@@H](CN(C)Cc2ccc3c(c2)OCO3)[C@H](C)CN([C@@H](C)CO)C(=O)c2cc(NC(=O)c3ccncc3)ccc2O1	-3	2	/	/	0	/
CC(=O)C(C(c1ccccc1)N1CCOCC1)N1CCOCC1 (stereo not given)	-6	-1	-5	18	14	/
Cc1ccnc(NC(c2ccsc2)c2ccc3ccc(C)nc3c2O)c1 (stereo not given)	-37	55*	-6	-17	0	-13%
CCOC(=O)/C(C#N)=C/c1c(N2CCN(Cc3ccc4c(c3)OCO4)CC2)nc2c(C)cccn2c1=O	/	39*	-2	/	7	-7%
C[C@@H]1CN([C@H](C)CO)C(=O)c2cc(NC(=O)Nc3ccc4c(c3)OCO4)ccc2O[C@@H](C)CCCCO[C@@H]1CN(C)Cc1ccncc1	-4	10	/	/	-2	/
O=S(=O)(c1ccc(Cl)cc1)N1CCN(Cc2ccc(O)c3ncccc23)CC1	/	75*	36*	-64	-37	-33%
CCN(CC)CCCNc1ccc2ncn3c4ccc(O)cc4c(=O)c1c23	/	24	11	-53	22	-20%
CN(C)c1cccc2c1C(=O)c1ccccc1C2=O	/	43*	-2	-4	-11	13µM*
CO[C@H]1CN(C)C(=O)c2cc(NC(=O)Nc3cccc(Cl)c3)ccc2OC[C@H](C)NC[C@@H]1C	2	3	/	/	-2	/
COc1cc(O)c(C(CC(=O)N2CCN(c3ccccc3)CC2)c2cc(OC)c(OC)c(OC)c2)c(OC)c1 (stereo not given)	-3	/	-3	-7	/	/
N#C/C(N=Nc1ccccc1O)=N\Nc1ccccc1O	-65	34*	9	-68	2	8.5µM*
COc1ccc(C(=O)NNC(=O)c2cc3ccccc3cc2O)cc1	/	/	7	/	-6	/
CCC[C@@H](CN1CCC[C@H]1CN1C(N)=NC[C@@H]1Cc1ccccc1)N1C[C@@H](Cc2ccccc2)N(CCc2ccc(Cl)c(Cl)c2)C1=N	-22	30*	1	11	-55	-9%
CC(=Nc1ccc(C)cc1C)c1sc2ccccc2c1O	/	32*	5	64	-22	-23%
COc1ccc(-n2cc(CNCCc3cnc[nH]3)c(-c3cccc(F)c3)n2)cc1	/	30*	/	23	-33	-19%
Cc1ccc2ccc(C(Nc3cccc(C(F)(F)F)c3)c3cccnc3)c(O)c2n1 (stereo not given)	6	33*	-1	-11	0	-17%
O=C(Cn1nc(C(F)F)cc1C(F)F)NNC(=S)Nc1ccc(F)cc1	-15	/	/	-1	/	/
C(=C\c1ccc2ccccc2n1)/c1ccccc1	-53	?	-15	-56	-13	-22%
Cc1cc(C(=O)COC(=O)c2ccco2)c(C)n1Cc1ccco1	/	0	-1	-13	-17	/
CCCc1cc(C(=O)NCc2ccccc2)no1	23	2	5	/	2	/
Cc1ccc2nc(-c3ccccn3)c(NC3CCCC3)n2c1	-2	32*	3	18	-54	-21%
C/C(=N\NC(=O)c1cc(-c2ccccn2)nc2ccccc12)c1cccc([N+](=O)[O-])c1	3	1	-2	-2	2	/
Cc1ccc(S(=O)(=O)Nc2ccc3c(c2)CC(=O)N([C@@H](C)CO)C[C@H](C)[C@@H](CN(C)Cc2ccc(C(F)(F)F)cc2)O3)cc1	4	/	/	/	-1	/
SMILES	esBAF inh	MLL AF4-AF9 inh	Wnt bcat act	MITF act	Ecoli rRNA inh	Alpha interfer
C[C@H](CO)N1C[C@H](C)[C@H](CN(C)S(C)(=O)=O)Oc2ncc(C#Cc3ccccc3F)cc2C1=O	-2	-3	/	/	4	/
COc1ccc(N=C2S/C(=C\c3ccc(Cl)c([N+](=O)[O-])c3)C(=O)N2CCN(C)C)cc1	-5	26*	-10	-21	-53	6.7µM*
COc1cc(/C=C2\CC/C(=C\c3cc(OC)c(O)c(OC)c3)C2=O)cc(OC)c1O	/	14	11	-64	/	/
C[C@@H]1CN([C@H](C)CO)C(=O)Cc2cc(NC(=O)c3ccncc3)ccc2O[C@H]1CN(C)C(=O)NC1CCCCC1	-5	5	/	/	1	/
Cc1ccc(S(=O)(=O)NC(=NC(Cc2ccccc2)C(=O)O)c2ccccc2)cc1 (stereo not given)	-3	-8	0	-8	9	/
CCc1nc2ccc(C(=O)NC3CCN(Cc4ccccc4)CC3)cn2c1N(C)Cc1ccc(N(C)C)cc1	-7	52*	-2	/	-2	8.5µM*
COc1ccccc1NC(c1cccnc1)c1ccc2cccnc2c1O (stereo not given)	-4	48*	11	-10	/	-25%
Cc1ccc(NC(=O)CN(C)C(=O)COC(=O)CNS(=O)(=O)c2ccc(Br)cc2Cl)cc1	/	0	0	0	-18	/
O=C(O)CCCNc1cc(N2CCN(C(=O)c3ccco3)CC2)c2noc3c2c1C(=O)c1ccccc1-3	1	37*	-1	-1	-9	-21%
Cc1c(CCOC(=O)C23CC4CC(CC(C)(C4)C2)C3)sc[n+]1CC(=O)c1ccccc1	9	14	-3	-1	-57	/
CN(C)c1ccc(/C=C2/C[N+](C)(C)C/C(=C/c3ccc(N(C)C)cc3)C2=O)cc1	/	56*	2	/	-9	5.8µM*
CN(C)c1ccc(C(CN)c2c[nH]c3ccccc23)cc1 (stereo not given)	39*	30*	-8	15	-13	-33%
CC(C)(C)C1=CC(=Nc2ccccc2N)C=C(C(C)(C)C)C1=O	4	73*	-1	-7	-10	2.7µM*
Cc1ccnc(NC(c2cccnc2)c2ccc3cccnc3c2O)c1 (stereo not given)	/	82*	2	-9	-30	1.5µM*
COc1ccc(CN2CCC(N(CCc3ccccc3)Cc3ccccc3)CC2)c(OC)c1	-4	30*	-21	5	-52	-21%
COc1cc(-c2cnc3c(NC=O)cc(-c4ccc(N5CCN(C)CC5)cc4)cn23)cc(OC)c1OC	1	18	1	/	8	/
C[C@@H]1CN([C@H](C)CO)C(=O)c2c(c3ccccc3n2C)-c2ccccc2CO[C@@H]1CN(C)Cc1ccc(C(F)(F)F)cc1	/	/	/	/	2	/
CN1CCN(CCCCOc2ccccc2C=O)CC1	4	33*	-3	12	7	-36%
Cc1ccc(S(=O)(=O)Nc2ccc3c(c2)CC(=O)N([C@H](C)CO)C[C@H](C)[C@H](CN(C)Cc2ccc4c(c2)OCO4)O3)cc1	5	1	-1	-3	4	/
CCCC#Cc1ccc([C@@H]2[C@@H](CO)N3CCCCN(C(=O)NC4CCCC4)C[C@H]23)cc1	-5	1	/	/	-59	/
O=C(O)CCCCCCCCc1cn(Cc2ccc(C(=O)c3ccccc3)cc2)nn1	/	/	-2	-31	-16	/
CCN1CCN(Cc2ccc(NC(=O)c3cc(NC(=O)c4nccnc4N)cc(OC)c3)cc2C(F)(F)F)CC1	-3	?	-3	-72	2	-22%

Bioassay records as filed in PubChem BioAssay.
